Potency data for 24 compounds are collected here from PubChem BioAssay (NCATS).

Inconclusive results are not listed. A call without a number means that no potency is given here. The source made the active and inactive calls. Calls follow the shape of the dose curve; as a rule, active = well fitted cell-killing curve with a large enough effect; inconclusive = small, poorly fitted or top-dose-only effect, or effect the other way; inactive = flat fitted curve, though single readings scatter.
Potency is read from the fitted curve at half-maximal effect.

The assay deals with HeLa. Nature of the assay: Primary qHTS to identify gynecologic anti-cancer compounds using libraries of approved drugs and bioactive compounds (AID 1345084). Also: nearly all actives have a fitted effect of over 55% in size. Particulars: Gynecologic cancer cell panel viability, ATPlite luminescence, 48 h; series mostly up to 57.5 µM. In short, it runs like this:
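In this quantitative HTS, cell killing is estimated from loss of ATP-dependent luciferase light. Cells see five compound concentrations over a 48 h exposure.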
`COC(=O)Nc1nc2ccc(C(=O)c3ccccc3)cc2[nH]1`: the Potency was 1 µM (active). As to `O=C(N[C@H](CO)[C@H](O)c1ccc([N+](=O)[O-])cc1)C(Cl)Cl`, the Potency result was “inactive”.

With `CCCc1cc(C(N)=S)ccn1`, the Potency entry was “inactive”. Regarding `O=C(O)c1cn(C2CC2)c2cc(N3CCNCC3)c(F)cc2c1=O`, the Potency entry is “inactive”.

With `Cc1noc(NS(=O)(=O)c2ccc(N)cc2)c1C`, the Potency result was “inactive”. On to `CN(C)CCc1c[nH]c2ccc(CS(=O)(=O)N3CCCC3)cc12`, for which the Potency entry is “inactive”. `CO[C@@H]1[C@@H](OC(N)=O)[C@@H](O)[C@H](Oc2ccc3c(O)c(NC(=O)c4ccc(O)c(CC=C(C)C)c4)c(=O)oc3c2C)OC1(C)C`: the Potency entry is “inactive”. As to `CCOc1cc(N)c(Cl)cc1C(=O)NCC1CN(Cc2ccc(F)cc2)CCO1` (centres undefined), the Potency result is “inactive”. Consider `CCC(=O)O[C@]1(C(=O)SCF)[C@H](C)C[C@H]2[C@@H]3C[C@H](F)C4=CC(=O)C=C[C@]4(C)[C@@]3(F)[C@@H](O)C[C@@]21C`, for which the Potency entry was “inactive”. Turning to `NC1(c2ccc(-c3nc4ccn5c(=O)[nH]nc5c4cc3-c3ccccc3)cc2)CCC1`, the Potency entry was “inactive”. The same measure for `OC(Cn1cncn1)(Cn1cncn1)c1ccc(F)cc1F`: “inactive”; for `Clc1ccccc1CN1CCc2sccc2C1`: “inactive”; for `Cn1c(=O)c2c(ncn2CC(O)CO)n(C)c1=O` (centres undefined): “inactive”.

For `Cc1cccc(N(C)C(=S)Oc2ccc3ccccc3c2)c1`, the Potency result was “inactive”. Turning to `CCc1cc(C(N)=S)ccn1`, the Potency entry was “inactive”. On to `COCCCOc1cc(C[C@@H](C[C@H](N)[C@@H](O)C[C@H](C(=O)NCC(C)(C)C(N)=O)C(C)C)C(C)C)ccc1OC`, for which the Potency result is “inactive”. The same measure for `CCn1cc(C(=O)O)c(=O)c2cc(F)c(N3CCNCC3)nc21`: “inactive”; for `CC[C@H](NC(C)C)[C@H](O)c1ccc(O)c2[nH]c(=O)ccc12`: “inactive”. Regarding `CC(C)OC(=O)C(C(=O)OC(C)C)=C1SC=CS1`, the Potency result is “inactive”. In the case of `COc1ccc(-c2ccc3cc(C(=O)O)ccc3c2)cc1C12CC3CC(CC(C3)C1)C2`, the Potency result is “inactive”. The same measure for `CCOC(=O)c1ccc(OC(=O)CCCCCN=C(N)N)cc1`: “inactive”; for `O=S(=O)(c1cccc2cnccc12)N1CCCNCC1`: “inactive”. On to `CNC1CCCN(c2c(F)cc3c(=O)c(C(=O)O)cn(C4CC4)c3c2OC)C1` (centres undefined), for which the Potency result was “inactive”. Take `COc1ccc2c(c1)c(CC(=O)OCC(=O)O)c(C)n2C(=O)c1ccc(Cl)cc1`: the Potency entry is “inactive”.
